NLRP3 yeast inh – inhibitors of NALP3 inflammasome in yeast | Yeast reconstituted NLRP3/ASC/caspase-1, beta-gal luminescence, 24 h | inhibition, % at 10 µM | 330,000 compounds, 0.39% hits;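 active = inhibition of 50% or more; inactive = inhibition below 50%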
PolyA inhibitor – inhibitors of polyadenylation in S. cerevisiae; S. cerevisiae SKY197-pL101 polyadenylation reporter, beta-gal luminescence; efflux-impaired pdr1/pdr3 knockout yeast; score 100 = 6 SD above DMSO; activity score, % at 12 µM; 300,000 compounds, 0.02% hits; AID 1875;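 active = lowest replicate activity score at least 50, where 100 means six control SD above control mean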;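 also: yeast exposed to compound for 9 h at 30 °C; higher score means more reporter readthrough which indicates perturbed polyadenylation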
NALP1 inh – blocks the NALP1 inflammasome reconstituted in yeast; S. cerevisiae NALP1/ASC/caspase-1 growth, X-gal OD620, 72 h; inhibition, % at 10 µM; 280,000 compounds, 0.61% hits; AID 2071; in the data active = inhibition mostly above about 24%, no sharp cut-off; inactive = mostly below about 32%
SUMO Mot1 rescue – SUMOylation pathway inhibition by Mot1-301 growth rescue; AID 2716; growth rescue, % at 18.8 µM; 320,000 compounds, 1% hits; S. cerevisiae Mot1-301 growth rescue, ATP luminescence, 38.5C; percent above DMSO median, 100 means doubled;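 active = every valid replicate shows activation above 250% relative to neutral control wells; inactive = the rest, any valid replicate at or below 250%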
Each line names hits and unclear results; the compound was inactive in the other large screens; ! = a repeat was not active. Only some compounds are listed: those with a hit (about 1.8% of all), similar ones and a draw of the others.

COc1ccc(OC)c(C(O)c2nc3ccccc3n2C(C)C)c1 (stereo unspecified)	SUMO Mot1 rescue 303.9
CN1/C(=C/C(=O)CSc2ccccc2C(=O)O)C(C)(C)c2ccccc21	NALP1 inh 44.9
CCOC(=O)c1cc(C)n(Cc2ccccc2)c1C	none
COc1ccc(OCCCC(=O)NNC(=O)c2ccncc2)cc1	none (no result: NALP1 inh)
COc1ccc(-n2cccc2/C=C/[N+](=O)[O-])cc1	NALP1 inh 114
COc1ccccc1C(=O)C1CCCN(C(=O)CCC(=O)c2ccccc2)C1 (stereo unspecified)	none
NS(=O)(=O)c1cc2c(cc1Cl)NC(C1C[C@H]3C=C[C@@H]1C3)NS2(=O)=O (stereo partly specified)	SUMO Mot1 rescue 563!
Cc1cccc(C)c1NC(=O)C1CCCN(CCCc2ccccc2)C1 (stereo unspecified)	NALP1 inh 42.2 (no result: NLRP3 yeast inh, PolyA inhibitor, SUMO Mot1 rescue)
CCOC(=O)c1ccc(N2Cc3ccccc3C2=N)cc1	NALP1 inh 39.5
CNC(=S)NNC(=O)c1sccc1OCc1ccc(Cl)cc1Cl	none (no result: SUMO Mot1 rescue)
COc1ccc(OCCn2cncn2)cc1	none
COC(=O)c1sc(NC(=O)c2cc3c(s2)CCCC3)nc1C	NALP1 inh 33
COc1ccc(C(=O)C2CCCN(Cc3c(C)[nH]c4ccccc34)C2)c(OC)c1 (stereo unspecified)	NALP1 inh 33.3
CCO[C@@H]1OC(C(=O)NCc2ccccc2)=C[C@H](C2CC2)[C@H]1CCCO	none
CC(N)C12CC3CC(CC(C3)C1)C2 (stereo unspecified)	SUMO Mot1 rescue 328.7!
Cn1c(=O)cc(OCCCC(=O)NCc2cccnc2)c2ccccc21	none
CCc1cc(C(=O)NNC(=O)c2csc(N3CCOCC3)n2)sc1C	none (no result: PolyA inhibitor, NALP1 inh, SUMO Mot1 rescue)
Cn1c(C(=O)O)c(CC(=O)N2CCC(Cc3ccccc3)CC2)c2ccccc21	SUMO Mot1 rescue 893
O=C1OCCC1Sc1nnnn1-c1ccccc1 (stereo unspecified)	none
CCc1ccc([C@@H]2CC=C(C(=O)O)[C@H](c3ccc(Br)cc3)N2S(=O)(=O)c2ccc(C)cc2)cc1	SUMO Mot1 rescue 300.2 (no result: PolyA inhibitor, NALP1 inh)
FC(F)(F)c1ccccc1NC(=S)N1CCN(c2ccccn2)CC1	none
CC(C)c1onc(C(=O)NCc2ccc(F)cc2)c1[N+](=O)[O-]	SUMO Mot1 rescue 286
CCO[C@@H]1OC(C(=O)NCc2ccccc2)=C[C@H](C2CCCCC2)[C@H]1CCCO	NALP1 inh 21.0
Clc1cccc(Nc2nc(-c3ccncc3)cs2)c1	SUMO Mot1 rescue 274.9
C=CCSc1nc(O)c(C2OC(=O)c3c2ccc(OC)c3OC)c(=O)n1-c1ccccc1 (stereo unspecified)	none
O=C(COC(=O)C1=COCCO1)Nc1ccccc1	none
O=C(c1ccc([N+](=O)[O-])cc1)N1C=CC(C(F)(F)F)=NCC1	SUMO Mot1 rescue 346.5
Nn1c(SCc2ccc(F)cc2)nnc1-c1cccnc1	none
CC(c1nnnn1C1CCCCC1)N(Cc1ccccc1)Cc1cccnc1 (stereo unspecified)	SUMO Mot1 rescue 278.4
Cc1cccc(CSCc2ccc(C(=O)NCC3CCCO3)o2)c1 (stereo unspecified)	SUMO Mot1 rescue 315.0
CC(CNS(=O)(=O)c1ccccc1)Sc1nncn1C (stereo unspecified)	none
COc1cccc(NC(=O)CN2C(=O)NC3(CCCCCC3)C2=O)c1	none (no result: PolyA inhibitor, NALP1 inh)
Cc1cccc(N/C=C/C(=C(C#N)C#N)N(C)C)c1	none
COC(=O)N[C@@H]1C[C@H]2[C@@H]3CC[C@H]4C[C@@H](OC)CC[C@]4(C)[C@H]3CC[C@]12C	none (no result: PolyA inhibitor, NALP1 inh)
Cc1nc(NC(=O)c2cc3c(s2)CCCCC3)sc1C(=O)N(C)C	none
O=C(CSc1n[nH]c(-c2ccc(Br)cc2)n1)NC1CCCC1	none (no result: PolyA inhibitor, NALP1 inh)
CC1=NN(C(=O)CCc2ccc3c(c2)OCO3)C(O)(C(F)(F)F)C1 (stereo unspecified)	none
O=C(c1ccc(Cl)c([N+](=O)[O-])c1)N(Cc1ccc(F)cc1)C1CCS(=O)(=O)C1 (stereo unspecified)	none
Cc1ccc(S(=O)(=O)N2CCN(C(=O)COC(=O)COc3ccccc3)CC2)cc1	NALP1 inh 29.4
O=C(COC(=O)c1ccccc1C(=O)c1ccc(Cl)cc1)NCc1ccccc1	none
C/C=C\C(=O)Nc1cccc(C2=NOC3(C2)C[C@@H](C(N)=O)N(C(=O)c2ccccc2)C3)c1 (stereo partly specified)	none
CN(C)c1ncnc2c1ncn2C1OC(CO)C(O)C1O (stereo unspecified)	SUMO Mot1 rescue 277.2
Cc1ccccc1-c1nc(CN2CCC(C(=O)NCCCN3CC(C)CC(C)C3)CC2)c(C)o1 (stereo unspecified)	SUMO Mot1 rescue 558.6
Cc1ccc(NC(=O)C2=NNC(=O)CC2)cc1F	NALP1 inh 36.0
COc1ccc(OCCCn2ccnc2)cc1	none
CCC(C)(C)NC(=O)Cc1ccccc1OC	NALP1 inh 41
CC(C)(CO)NS(=O)(=O)c1ccc2c(c1)C(=NO)c1cc(S(=O)(=O)NC(C)(C)CO)ccc1-2	none
COCCCNS(=O)(=O)c1ccc(S(=O)(=O)N2CCCC2)cc1	NALP1 inh 38.4
CCn1cc(C(=O)N[C@H](C)c2ccccc2)c(=O)c2cc(F)c(N3CCN(C)CC3)cc21	SUMO Mot1 rescue 815.4
CC1CCCC(NC(=O)COC(=O)Cc2ccc(Br)cc2)C1C (stereo unspecified)	NALP1 inh 17.7
C=CCN1C(=O)c2oc3ccccc3c(=O)c2C1c1ccc(O)c(OC)c1 (stereo unspecified)	NALP1 inh 37.6
Cc1nn(-c2ccccc2)c(N2CCCC2)c1/C=N/NC(=O)C1CC1	none
COc1ccc(N/N=C(\C#N)C(N)=O)cc1	none
CC1CN(CC(O)COc2ccc(C(C)C)cc2)CC(C)O1 (stereo unspecified)	SUMO Mot1 rescue 326.2
Cc1ccc2nc(-c3ccc(NS(=O)(=O)c4c(C)n(C)c(=O)n(C)c4=O)cc3)sc2c1	SUMO Mot1 rescue 323 (no result: NALP1 inh)
O=c1c(-c2nnc(SCc3ccc(Cl)cc3)o2)cccn1Cc1ccccc1	NALP1 inh 25 (no result: SUMO Mot1 rescue)
CCc1nnc(NC(=O)COc2ccc3c(c2)OCO3)s1	SUMO Mot1 rescue 259.7
COC(=O)NCC(c1ccc2c(c1)OCO2)N1CCN(c2ccccc2)CC1 (stereo unspecified)	none
O=C1OCCC1Sc1nnc(-c2ccc3c(c2)OCO3)n1-c1ccccc1 (stereo unspecified)	SUMO Mot1 rescue 339.6
CC(C)c1nnc(NC(=O)COc2ccc3c(c2)OCO3)s1	NALP1 inh 29.9
O=[N+]([O-])c1cc(/C=N\Nc2ccccn2)ccc1Cl	none
COc1cc(CNc2cccc(F)c2)cc(Br)c1O	NALP1 inh 31.8
CSc1cccc(CN2CCC(CO)(Cc3ccccc3)CC2)c1	SUMO Mot1 rescue 459
O=C(COC(=O)C1=COCCO1)Nc1ccc(F)c(F)c1	SUMO Mot1 rescue 609 (no result: NALP1 inh)
CCOc1cccc(/C=C/C(=O)O)c1	none
CC(CNS(=O)(=O)c1ccccc1)Sc1ncccn1 (stereo unspecified)	SUMO Mot1 rescue 346
COc1cc(C)c(S(=O)(=O)N2CCN(C)CC2)cc1C	none
O=C(CC1Sc2ncnn2C1=O)Nc1ccc(Br)cc1 (stereo unspecified)	NALP1 inh 85
COc1ccc(N(C(=O)c2ccco2)C(C(=O)NC2CCCC2)c2ccncc2)cc1OC (stereo unspecified)	SUMO Mot1 rescue 275.2
Cc1ccc(C(=O)ONc2ccc(N=NC(=O)c3ccccc3O)cc2)cc1	NALP1 inh 42.5
Cn1nnnc1SCCNCc1ccc(Cl)cc1	none
